# Source: PubChem BioAssay
# ELG1 repair inh = ELG1-dependent DNA repair inhibition; AID 504467; actives 2.3% (n = 330,000); HEK293T ELG1-luciferase reporter, luminescence, 16 h; DNA damage induced by 5-fluorouridine; Potency, µM (titrated, usually from 46.1 µM), for the others: top-dose activity change, negative = inhibition, hits mostly inhibitors; note: % is set by controls: 0 for no effect and ±100 for the full control effect; nearly all actives have a fitted effect of over 55% in size
#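 Quantitative HTS, concentration-response format. 2,000 cells/well co-treated with 5-fluorouridine and compound, 16 hr in 5% CO2 at 37 °C; ONE-Glo luminescence read after 30 min.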
# NPC1 prom act = activates the NPC1 promoter; Huh7 NPC1 promoter luciferase reporter, 24 h; Potency, µM (series often up to 9.22 µM), inactives show at the top dose activation, actives largely listed as activators; actives 2.4% (n = 320,000); note: % of control where 0% means no effect; nearly all actives have a fitted effect of over 60% in size
#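 Quantitative HTS used a cell-based reporter: Huh7 cells stably bearing the NPC1 promoter upstream of luciferase were treated with compounds for 24 h, and promoter activation was read as luminescence.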
# ELG1 genotoxic = inducers of genotoxicity in HEK293T ELG1-luciferase cells. HEK293T ELG1-luciferase reporter, luminescence, 16 h. Potency, µM (series often up to 46 µM), inactives show at the top dose activity change, positive = activation, actives largely listed as activators. actives 1.3% (n = 330,000); note: % of control where 0% means no effect; nearly all actives have a fitted effect of over 60% in size
#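 HEK293T cells expressing luciferase-tagged ELG1 were exposed to compound or DMSO vehicle for 16 hr at 37 °C and 5% CO2. Luciferase activity was then measured with ONE-Glo after 30 min at room temperature.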
# SMN2 splice enh = SMN2 splice variant enhancement; HEK293 SMN2-luciferase splicing reporter, luminescence, 30-36 h; Potency, µM (titrated, usually from 46.1 µM), without a hit: top-dose activity change, positive = activation, most hits filed as activators; actives 2.8% (n = 210,000); AID 1458; note: % of control where 0% means no effect; nearly all actives have a fitted effect of over 55% in size
#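 HEK293 cells carry an SMN2 minigene-luciferase reporter in which exon 7 inclusion puts luciferase in frame. Cells were seeded at 2000 cells/well, attached for 10-12 hours, then exposed to compounds for 30-36 hours at 37C before ONE-Glo luminescence.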
# FLuc counter = firefly luciferase modulation, counter-screen for miR-21 project; P08659; purified FLuc, Km substrates, luminescence inhibition; Potency, µM (highest dose often 57.5 µM), for the others: top-dose activity change, negative = inhibition, hits mostly inhibitors; actives 6.9% (n = 360,000); AID 588342;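 note: plate controls were vehicle for no effect and reference inhibitor for full effect; nearly all actives have a fitted effect of over 55% in size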
# Target sequence (P08659 whole entry, looked up): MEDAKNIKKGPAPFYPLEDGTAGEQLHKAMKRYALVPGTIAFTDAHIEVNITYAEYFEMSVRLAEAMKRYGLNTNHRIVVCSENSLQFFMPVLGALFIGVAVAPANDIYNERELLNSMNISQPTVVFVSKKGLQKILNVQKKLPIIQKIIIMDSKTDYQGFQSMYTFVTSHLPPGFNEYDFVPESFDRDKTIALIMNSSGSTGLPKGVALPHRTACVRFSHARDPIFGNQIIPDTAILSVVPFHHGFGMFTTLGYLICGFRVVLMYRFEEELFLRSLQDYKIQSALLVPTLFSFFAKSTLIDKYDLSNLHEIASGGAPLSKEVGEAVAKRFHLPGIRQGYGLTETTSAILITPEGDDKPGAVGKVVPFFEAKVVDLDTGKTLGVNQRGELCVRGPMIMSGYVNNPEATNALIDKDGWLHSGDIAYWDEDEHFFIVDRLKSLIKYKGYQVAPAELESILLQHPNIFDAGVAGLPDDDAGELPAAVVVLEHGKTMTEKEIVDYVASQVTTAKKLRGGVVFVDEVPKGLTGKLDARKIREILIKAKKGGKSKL
#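 Biochemical qHTS of compounds, final roughly 60 µM downward over six points, against 10 nM purified firefly luciferase using Km concentrations of substrates (10 uM D-luciferin, 10 uM ATP) in Tris acetate pH 7.5 buffer; luminescence output.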
# Rab9 promoter act = activators of Rab9 promoter; Potency, µM (doses to about 9.22 µM), without a hit: at the top dose activation, negative = inhibition, usual class: activators; AID 485297; actives 2.8% (n = 320,000); Huh7 Rab9 promoter-luciferase reporter, luminescence, 24 h; note: % of control where 0% means no effect; nearly all actives have a fitted effect of over 60% in size
#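 Using Huh7 cells stably transfected with Rab9 promoter–luciferase, compounds were incubated 24 h at 37 °C, 5% CO2; luciferase luminescence was read 10 min after reagent addition.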
# The depositor's hits bear a star; ? = inconclusive; . = not tested or not shown; [ ] = dose if it differs, or a comment. This is a sample that favours compounds with a hit; in the whole collection about 9.2% have one here. Calls come from the whole dose curve; as a rule, active = well fitted curve in the direction sought with a large enough effect; inconclusive = small, poorly fitted or top-dose-only effect, or another doubt; inactive = no such curve, though single readings can be large; an effect the other way counts as inactive or inconclusive. Potency is the fitted concentration of half-maximal effect.
SMILES,ELG1 repair inh,NPC1 prom act,ELG1 genotoxic,SMN2 splice enh,FLuc counter,Rab9 promoter act
Cc1ccc(C(=O)/C=C/c2ccc(-c3ccc(C)cc3)o2)cc1,24%,1%,9%,25%[1.84 µM],-5%,2%
C=CCNc1nc(Nc2ccc(-c3nc4ccccc4o3)cc2)nc(N2CCOCC2)n1,15µM*,-3%,-3%,-10%,-3%,-1%
CCn1c(=O)n(CC)c2cc(S(=O)(=O)Nc3ccccc3C)c(C)cc21,?,-3%,?,7.9µM*,-1%,0%
COc1ccc(CCn2nc(C)c([N+](=O)[O-])c2C)cc1,?,3.2µM*,16µM*,.,12µM*,3.2µM*
Nc1ccccc1C(=O)N=Nc1[nH]c(N)c2ccccc12,?,3.5µM*,?,18µM*,3.8µM*,2.8µM*
CN(C)c1ccc(C(=O)OCc2ccccc2)cc1,?,12%,23µM*,-1%,12µM*,8%
COc1ccc(/C=C/C(=O)NCC2COc3ccccc3O2)c(OC)c1 (stereo not given),-8%,12%,2%,12%,24µM*,4%
CSc1nsc(N/N=C/c2ccc3c(c2)OCO3)c1C#N,?,2.5µM*,?,5.6µM*,1.7µM*,0.79µM*
Cc1ccc(CONC(=O)c2ccc(Cl)cc2)cc1,?,0%,?,.,?,?
CCc1ccccc1NC(=O)CN1CCN(C(=O)C2CCN(C(=O)/C=C/c3ccccc3)CC2)CC1,?,17%,-4%,.,.,0%
COc1ccc(-c2nc3n(c(=O)c2C#N)CCS3)cc1,5%,5%,-3%,-14%,-2%,4%
CCCCc1ccc(-n2nc3cc(C)c(NC(=O)Cc4ccccc4)cc3n2)cc1,.,.,.,3%,-12%,.
CCOC(=O)c1ccccc1NC(=O)CN1CCCN(Cc2cccc(Cl)c2)S1(=O)=O,.,.,.,.,0%,.
CC(C)(C)c1cc(CCC(=O)NCc2ccncc2)cc(C(C)(C)C)c1O,11%,-3%,4%,.,-17%,15%
Cc1c2ccccc2nc2c(F)c(NC(C)C)c(F)c(F)c12,?,?,?,16µM*,3µM*,?
O=C(CCN1C(=O)/C(=C/c2ccccc2Cl)SC1=S)N1CCCC1,?,-22%,-9%,.,27µM*,-27%
Cc1cc(Cl)c(S(=O)(=O)N2CCN(c3ccc(F)cc3)CC2)cc1OCC(=O)NC1CCCCC1,8.2µM*,-29%,-17%,-78%,5%,-23%
CCc1ccc(NC(=O)CC2C(=O)N(c3ccc(Cl)cc3)C(=O)N2C2CCCC2)cc1 (stereo not given),.,.,.,.,-1%,.
O=C(N/N=C\c1cccnc1)c1ccc(Br)s1,?,22%,10%,.,9.5µM*,18%
Cc1ccc(C(=O)NCCCc2ccccc2)c(C)c1,?,1.4µM*,16µM*,13µM*,8.5µM*,3.5µM*
O=C(NCCCC(NC(=O)OCc1ccccc1)C(=O)O)OCc1ccccc1 (stereo not given),-3%,-2%,3%,.,-19%,1%
O=C1CCCCC1Sc1nnc(-c2ccc3c(c2)OCO3)o1 (stereo not given),?,0.2µM*,-9%,?,0.6µM*,0.1µM*
COc1ccccc1/C=N/NC(=O)c1cccc(NC(=O)c2ccccc2C)c1,0%,-3%,-18%,.,15µM*,1%
O=C(CCC1CCCC1)NNC(=O)c1cc2ccccc2cc1O,7%,1%,-5%,.,-1%,-2%
COc1ccc(/C=N/NC(=O)c2ccccc2OCc2ccccc2)c(OC)c1,?,-2%,-12%,-14%,17µM*,1%
SMILES,ELG1 repair inh,NPC1 prom act,ELG1 genotoxic,SMN2 splice enh,FLuc counter,Rab9 promoter act
Nc1c(C(=O)c2ccc(F)cc2)sc(Nc2ccccc2F)c1S(=O)(=O)c1ccc(Br)cc1,.,.,.,.,-5%,.
O=C(CN1C(=O)CC(c2ccccc2)=Nc2ccccc21)NCc1ccccc1,-29%,-7%,-3%,-9%,3%,1%
CC(=O)Nc1nc2ccc(NC(=O)c3ccco3)cc2s1,?,21%,?,28%,?,?
C=CC[C@H](CC(=O)N(CCO)Cc1ccccc1)C(=O)N[C@@H](COC(=O)[C@H](CC=C)CC(=O)OC(C)(C)C)Cc1c[nH]c2ccccc12,23µM*,.,-5%,.,.,.
Cc1ccccc1C(=O)Nc1cccc(-c2ccc(N3CCOCC3)nn2)c1,?,?,?,.,2.1µM*,3.2µM*
Cc1ccc(S(=O)(=O)OCC(=O)O)cc1,.,.,.,-18%[9.22 µM],.,.
COc1ccc(Nc2nc3nonc3nc2N2CCCCC2)cc1,21µM*,0%,-1%,.,-3%,-9%
Cc1nc2ccccc2c2oc(C(=O)Nc3ccc(C(C)C)cc3)cc12,23µM*,-9%,-4%,-42%,-11%,-3%
CCOc1ccc(C(=O)C2CCN(CC(=O)Nc3ccccc3N3CCOCC3)CC2)cc1,21µM*,-7%,2%,-35%,2%,-6%
COc1ccc(-c2nnc(SCC(=O)NCc3ccccc3)nc2-c2ccc(OC)c(OC)c2)cc1OC,.,.,.,.,-2%,.
CN(C)C[C@H]1CCC2=C(C1=O)C(c1ccc(Cl)c(Cl)c1)C1=C(CC[C@H](CN(C)C)C1=O)O2,.,.,.,-43%[9.22 µM],.,.
Cc1cc(/C=C2\SC(=S)NC2=O)c(C)n1-c1ccc(O)cc1,?,1.8µM*,?,.,0.85µM*,1.8µM*
Cc1ccc(-c2ccnc3c(Cl)c(C)nn23)cc1,4%,-3%,-2%,.,?,-2%[1.84 µM]
COc1c(C)cc(Br)cc1C(=O)Nc1ccc(-c2nc3ncccc3o2)cc1,.,.,.,7%,-3%,.
CCc1cccc(C)c1NC(=O)CCCn1nc(C)c2sc3ccccc3c2c1=O,.,.,.,.,-11%,.
Nc1cc2c(nc3c4ccccc4c(N)cc3[n+]2-c2cccc3ccccc23)c2ccccc12 (tested in a mixture with another compound),.,.,.,-14%[9.22 µM],.,.
O=C(C[C@H]1C/C=C\CC[C@@H](Cc2ccc(F)cc2)C(=O)OC[C@H]2CCCN2C1=O)N[C@H](CO)Cc1ccccc1,23µM*,.,-4%,.,.,.
S=c1[nH]ncn1/N=C/c1ccc(N2CCOCC2)cc1,?,4µM*,16µM*,13µM*,7.6µM*,4.5µM*
COc1ccccc1C(=O)Nc1ccccn1,?,2.5µM*,13µM*,22µM*,7.6µM*,?
CCc1cc(CNC(=O)c2ccc(OC3CCN(CCc4ccccc4)CC3)cc2)on1,0%,-1%,-1%,.,-1%,-2%
O=C(NCc1ccco1)C1CC(O)CN1C(=O)Nc1ccccc1 (stereo not given),0%,1%,-7%,.,-1%,5%
COc1ccc(-c2nnc(SCC(=O)Nc3cccc(Cl)c3)o2)cc1,?,?,?,13µM*,1%,2µM*
CC(=O)c1c(C)[nH]c(-c2ccccc2)c1C,15%,2%,?,?,?,-5%
O=C(O)c1c[nH]c2c(ccc3[nH]cc(C(=O)O)c(=O)c32)c1=O,.,.,.,-7%[9.22 µM],.,.
